Results filed as inconclusive are left out. A call without a number means that no potency is given here. The source made the active and inactive calls. Calls come from the whole dose curve; as a rule, active = well fitted inhibition curve with a large enough effect; inconclusive = small, poorly fitted or top-dose-only effect; inactive = flat fitted curve, though single readings scatter.
test system: SC27B; assay: qHTS profiling for inhibitors of Plasmodium falciparum proliferation (AID 504749); note: nearly all actives have a fitted effect of over 60% in size; conditions: P. falciparum in erythrocytes, SYBR Green DNA, 72 h; series mostly up to 28.7 µM
Method in brief: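 Three-day growth assay of blood-stage parasites in erythrocytes (0.3% parasitemia, 2.5% hematocrit) at 37 C, 5% CO2, quantified by SYBR Green DNA staining after overnight detergent lysis.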
Potency is the fitted concentration of half-maximal effect.

Structure (SMILES)	Potency
COc1ccc(CCN(C)CCCC(C#N)(c2ccc(OC)c(OC)c2)C(C)C)cc1OC (centres undefined)	inactive
Nc1c2c(nc3ccccc13)CCCC2	inactive
CCC1(c2ccccc2)C(=O)NCNC1=O	inactive
O=C(Nc1ccc([N+](=O)[O-])cc1Cl)c1cc(Cl)ccc1O	0.631 µM (active)
NC12CC3CC(CC(C3)C1)C2	inactive
CCCCc1oc2ccccc2c1C(=O)c1cc(I)c(OCCN(CC)CC)c(I)c1	10 µM (active)
OCCN1CCN(CCCN2c3ccccc3Sc3ccc(C(F)(F)F)cc32)CC1	8.91 µM (active)
Cc1cc(C(C)(C)C)cc(C)c1CC1=NCCN1	inactive
CC(CCc1ccc(O)cc1)NCCc1ccc(O)c(O)c1 (centres undefined)	inactive
CN(C)CCCN1c2ccccc2CCc2ccc(Cl)cc21	inactive
Clc1ccc(C(c2ccccc2Cl)C(Cl)Cl)cc1 (centres undefined)	inactive
COc1cc2c(c(OC)c1OC)-c1ccc(OC)c(=O)cc1[C@@H](NC(C)=O)CC2	inactive
Cn1c(=O)c2[nH]cnc2n(C)c1=O	inactive
CN(C)CCOC(c1ccccc1)c1ccccc1	inactive
Cc1cn([C@H]2C[C@H](N=[N+]=[N-])[C@@H](CO)O2)c(=O)[nH]c1=O	inactive
CC#C[C@]1(O)CC[C@H]2[C@@H]3CCC4=CC(=O)CCC4=C3[C@@H](c3ccc(N(C)C)cc3)C[C@@]21C	7.94 µM (active)
COc1ccccc1OCCNCC(O)COc1cccc2[nH]c3ccccc3c12 (centres undefined)	12.6 µM (active)
CCOC(=O)Nc1ccc(NCc2ccc(F)cc2)nc1N	10 µM (active)
CCOC(=O)c1ncn2c1CN(C)C(=O)c1cc(F)ccc1-2	inactive
CC(C)NCC(O)COc1ccc(CCOCC2CC2)cc1 (centres undefined)	inactive
CNCCCC12CCC(c3ccccc31)c1ccccc12	inactive
CN1CCC(=C2c3ccccc3C=Cc3ccccc32)CC1	inactive
O=C1c2c(O)ccc(O)c2C(=O)c2c(NCCNCCO)ccc(NCCNCCO)c21	3.16 µM (active)
CC1(CN2CCC(n3c(=O)[nH]c4ccccc43)CC2)OCc2ccccc2-n2cccc21 (centres undefined)	10 µM (active)
COc1ccccc1N1CCN(CC(O)COc2cccc3ccccc23)CC1 (centres undefined)	inactive
CN1CCN2c3ccccc3Cc3ccccc3C2C1 (centres undefined)	inactive
CN(Cc1cnc2nc(N)nc(N)c2n1)c1ccc(C(=O)N[C@@H](CCC(=O)O)C(=O)O)cc1	0.178 µM (active)
O=C(c1ccc(OCCN2CCCCC2)cc1)c1c(-c2ccc(O)cc2)sc2cc(O)ccc12	8.91 µM (active)
COc1ccccc1OCC(O)CN1CCN(CC(=O)Nc2c(C)cccc2C)CC1 (centres undefined)	inactive

Source: PubChem BioAssay (NCATS)
